The whole screen tested about 5,500 compounds, of which about 2,000 (36%) were called active. Not shown: some 18% with an inconclusive outcome. No stated cut-off is given here; in the data, active means normalized growth mostly below about 0.91 (no sharp cut-off); inconclusive means no clear call, values can overlap the other calls; inactive means mostly above about 0.92. Some of the results follow.
Test: chemical genetic growth profiling, strain panel (AID 1159580);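 further: tested at 20 µM; growth read once vehicle control cultures reached saturation at 30 °C; 1 = growth at the plate median or of vehicle wells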
Conditions: S. cerevisiae deletion strains, growth OD

Measured: normalized growth

Cc1cc(C(=O)N(c2ccccc2)C(C)C2CC2)c(Cl)cc1Cl (stereo unspecified)
inactive: locus YAR019C, strain CDC15, stronger effect = lower value 0.987 | locus YBL105C, strain PKC1, stronger effect = lower value 0.984 | locus YBR135W, strain CKS1, stronger effect = lower value 0.984 | locus YBR136W, strain MEC1, stronger effect = lower value 0.987 | locus YBR160W, strain CDC28, stronger effect = lower value 0.991 | locus YDL017W, strain CDC7, stronger effect = lower value 0.978 | locus YDL028C, strain MPS1, stronger effect = lower value 0.982 | locus YDL101C, strain DUN1, stronger effect = lower value 0.98 | locus YDL108W, strain KIN28, stronger effect = lower value 0.978 | locus YDL132W, strain cdc53, stronger effect = lower value 0.973 | locus YDL214C, strain PRR2, stronger effect = lower value 0.955 | locus YDR052C, strain DBF4, stronger effect = lower value 0.985 | locus YDR054C, strain cdc34, stronger effect = lower value 0.966 | locus YDR226W, strain ADK1, stronger effect = lower value 0.971 | locus YDR477W, strain SNF1, stronger effect = lower value 0.942 | locus YER123W, strain YCK3, stronger effect = lower value 0.943 | locus YER133W, strain GLC7, stronger effect = lower value 0.938 | locus YFL009W, strain cdc4, stronger effect = lower value 0.973 | locus YFL029C, strain CAK1, stronger effect = lower value 0.984 | locus YFR003C, strain YPI1, stronger effect = lower value 0.979 | locus YFR019W, strain FAB1, stronger effect = lower value 0.968 | locus YFR028C, strain CDC14, stronger effect = lower value 0.979 | locus YGR040W, strain KSS1, stronger effect = lower value 0.944 | locus YGR052W, strain FMP48, stronger effect = lower value 0.949 | locus YGR092W, strain DBF2, stronger effect = lower value 0.989 | locus YHR079C, strain IRE1, stronger effect = lower value 0.97 | locus YHR082C, strain KSP1, stronger effect = lower value 0.99 | locus YHR205W, strain SCH9, stronger effect = lower value 0.985 | locus YIL147C, strain SLN1, stronger effect = lower value 0.983 | locus YJL095W, strain BCK1, stronger effect = lower value 0.939 | locus YJL128C, strain PBS2, stronger effect = lower value 0.92 | locus YJL157C, strain FAR1, stronger effect = lower value 0.957 | locus YJR016C, strain ILV3, stronger effect = lower value 0.976 | locus YJR066W, strain TOR1 (second series), stronger effect = lower value 0.921 | locus YJR066W, strain TOR1, stronger effect = lower value 1.03 | locus YKL048C, strain ELM1, stronger effect = lower value 0.966 | locus YKL067W, strain YNK1, stronger effect = lower value 0.955 | locus YKL101W, strain HSL1, stronger effect = lower value 0.953 | locus YKL193C, strain SDS22, stronger effect = lower value 0.977 | locus YKL203C, strain TOR2, stronger effect = lower value 1.01 | locus YLR133W, strain CKI1, stronger effect = lower value 0.965 | locus YLR403W, strain SFP1, stronger effect = lower value 0.993 | locus YML070W, strain DAK1, stronger effect = lower value 0.925 | locus YMR001C, strain CDC5, stronger effect = lower value 0.982 | locus YMR205C, strain PFK2 (second series), stronger effect = lower value 0.958 | locus YMR277W, strain FCP1, stronger effect = lower value 0.972 | locus YNL006W, strain LST8, stronger effect = lower value 0.989 | locus YNL020C, strain ARK1, stronger effect = lower value 0.95 | locus YNL161W, strain CBK1, stronger effect = lower value 0.979 | locus YNL183C, strain NPR1, stronger effect = lower value 1.02 | locus YNL207W, strain RIO2, stronger effect = lower value 0.978 | locus YNL222W, strain SSU72, stronger effect = lower value 0.988 | locus YNL307C, strain MCK1 (second series), stronger effect = lower value 0.941 | locus YOL078W, strain AVO1, stronger effect = lower value 0.98 | locus YOL136C, strain PFK27, stronger effect = lower value 0.936 | locus YOR061W, strain CKA2, stronger effect = lower value 0.958 | locus YOR119C, strain RIO1, stronger effect = lower value 1.02 | locus YOR231W, strain MKK1, stronger effect = lower value 0.95 | locus YOR329C, strain SCD5, stronger effect = lower value 0.984 | locus YPL031C, strain PHO85, stronger effect = lower value 0.939 | locus YPL153C, strain RAD53, stronger effect = lower value 0.921 | locus YPL204W, strain HRR25, stronger effect = lower value 0.918 | locus YPL209C, strain IPL1, stronger effect = lower value 0.985 | locus YPR025C, strain CCL1, stronger effect = lower value 0.991 | locus YPR106W, strain ISR1, stronger effect = lower value 0.982 | locus YPR111W, strain DBF20, stronger effect = lower value 0.97 | strain NNK1, stronger effect = lower value 0.976 | strain TSCII, stronger effect = lower value 0.983
active: locus YHR030C, strain SLT2, stronger effect = lower value 0.8 | locus YLR113W, strain HOG1, stronger effect = lower value 0.808 | locus YPL256C, strain CLN2, stronger effect = lower value 0.848

Reference: PubChem BioAssay AID1159580 (chemical genetic matrix, 2015)
